Here are results for nine molecules from ChEMBL document CHEMBL3988442, “University of Dundee, Small-Polar-MMV Screening Library” (2021).

Common to all, as to design: scale not given: direction of the effect not stated beside the values
The target of experiment [1] is Protein translocase subunit SecA (Escherichia coli (strain K12)) (UniProt P10408). Kind of experiment: Assay to Identify E. coli SecA ATPase Inhibitors. The experiment is classed as functional. The following applies: 30 µM.
Experiment [2] deals with T1, Ubiquitin-activating enzyme e1, putative (Leishmania donovani (strain BPK282A1)) (UniProt E9BSI1).
T1 sequence (whole entry): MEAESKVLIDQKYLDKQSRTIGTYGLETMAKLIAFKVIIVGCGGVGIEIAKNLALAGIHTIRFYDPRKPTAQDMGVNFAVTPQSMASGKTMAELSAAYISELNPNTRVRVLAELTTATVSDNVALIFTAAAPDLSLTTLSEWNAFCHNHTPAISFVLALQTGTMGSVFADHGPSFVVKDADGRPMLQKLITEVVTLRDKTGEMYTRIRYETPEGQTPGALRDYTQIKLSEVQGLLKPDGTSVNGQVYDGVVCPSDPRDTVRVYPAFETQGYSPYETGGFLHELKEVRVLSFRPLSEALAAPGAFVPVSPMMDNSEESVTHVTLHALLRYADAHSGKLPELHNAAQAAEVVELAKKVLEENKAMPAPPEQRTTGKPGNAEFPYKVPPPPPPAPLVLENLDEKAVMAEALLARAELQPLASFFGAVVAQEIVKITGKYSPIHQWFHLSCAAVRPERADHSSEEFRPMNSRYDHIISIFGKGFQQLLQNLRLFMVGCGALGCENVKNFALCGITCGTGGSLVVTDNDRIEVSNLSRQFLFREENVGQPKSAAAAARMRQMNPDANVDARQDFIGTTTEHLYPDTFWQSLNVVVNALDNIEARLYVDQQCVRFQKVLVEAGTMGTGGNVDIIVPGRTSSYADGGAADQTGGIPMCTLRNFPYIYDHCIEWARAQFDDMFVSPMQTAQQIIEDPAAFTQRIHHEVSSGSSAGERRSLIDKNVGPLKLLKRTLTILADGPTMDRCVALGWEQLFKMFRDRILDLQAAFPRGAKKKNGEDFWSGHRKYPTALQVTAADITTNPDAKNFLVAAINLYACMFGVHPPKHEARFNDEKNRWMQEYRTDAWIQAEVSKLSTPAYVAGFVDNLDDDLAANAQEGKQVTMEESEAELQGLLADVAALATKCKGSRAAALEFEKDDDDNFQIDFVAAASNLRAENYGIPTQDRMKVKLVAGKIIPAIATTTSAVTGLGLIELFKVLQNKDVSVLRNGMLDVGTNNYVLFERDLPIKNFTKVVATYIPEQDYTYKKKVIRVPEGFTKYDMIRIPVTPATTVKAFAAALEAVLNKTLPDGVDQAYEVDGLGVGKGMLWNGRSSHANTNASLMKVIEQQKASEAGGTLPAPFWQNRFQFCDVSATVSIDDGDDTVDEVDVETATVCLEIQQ
As to the kind of experiment: Leishmania donovani Ubiquitin Activating Enzyme (LdE1). Format: functional. Conditions: 30 µM.

The target of experiment [3] is AMP-activated protein kinase, AMPK (Homo sapiens) (UniProt P54646+O43741+P54619+Q9UGJ0+Q9Y478+Q13131+Q9UGI9). As to the kind of experiment: AMP-dependent Kinase enzyme assay. An in vitro enzyme assay that detects ADP turnover that is directly proportional to AMPK activity. This uses naive AMPK that is activated during the assay with MK-8722. The experiment is classed as functional. Conditions: 30 µM.

The target of experiment [4] is Sialic acid-binding Ig-like lectin 9 (Homo sapiens) (UniProt Q9Y336). As to the kind of experiment: Hs-Siglec9 ALPHAscreen SOP 20170721. Conditions: 10 µM.
Chain of Sialic acid-binding Ig-like lectin 9 (Homo sapiens) (Q9Y336 whole entry): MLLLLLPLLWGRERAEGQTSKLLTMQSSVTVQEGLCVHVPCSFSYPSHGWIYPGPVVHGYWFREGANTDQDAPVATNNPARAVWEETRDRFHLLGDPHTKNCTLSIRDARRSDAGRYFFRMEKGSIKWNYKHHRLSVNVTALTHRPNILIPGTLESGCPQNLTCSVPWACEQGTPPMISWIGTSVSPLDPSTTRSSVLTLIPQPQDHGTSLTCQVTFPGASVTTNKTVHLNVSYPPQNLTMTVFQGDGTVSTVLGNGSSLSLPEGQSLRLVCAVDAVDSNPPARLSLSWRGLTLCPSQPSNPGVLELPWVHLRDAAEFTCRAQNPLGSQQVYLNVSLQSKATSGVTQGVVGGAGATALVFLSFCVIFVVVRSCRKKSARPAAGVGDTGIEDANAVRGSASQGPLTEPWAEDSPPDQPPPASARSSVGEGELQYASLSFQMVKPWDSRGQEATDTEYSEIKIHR
In a further experiment the test system is Trypanosoma cruzi. Kind of experiment: Trypanosoma cruzi phosphomannomutase and mannose-1-phosphate guanylyltransferase assay. Format: functional. The following applies: 10 µM.
Experiment [5] has as its target T2, Arginase-2, mitochondrial (Homo sapiens) (UniProt P78540).
T2 sequence (whole entry): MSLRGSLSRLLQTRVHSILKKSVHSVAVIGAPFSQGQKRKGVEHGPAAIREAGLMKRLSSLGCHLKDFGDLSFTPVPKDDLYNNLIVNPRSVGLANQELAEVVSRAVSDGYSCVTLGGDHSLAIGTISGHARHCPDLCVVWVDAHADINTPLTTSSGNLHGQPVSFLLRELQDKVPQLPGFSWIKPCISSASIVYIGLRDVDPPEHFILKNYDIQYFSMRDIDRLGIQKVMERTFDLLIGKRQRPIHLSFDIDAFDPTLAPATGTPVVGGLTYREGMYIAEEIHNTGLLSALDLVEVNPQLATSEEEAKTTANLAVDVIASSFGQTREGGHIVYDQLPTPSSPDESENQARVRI
As to the kind of experiment: in vitro enzyme assay to detect the production of urea directly proportional to the activity of Arginase II. Note: in the data most compounds retested in dose-response had high values. Format: functional.

The target of experiment [6] is T3, Proteasome subunit beta (Trypanosoma cruzi) (UniProt O96673).
T3 sequence (whole entry): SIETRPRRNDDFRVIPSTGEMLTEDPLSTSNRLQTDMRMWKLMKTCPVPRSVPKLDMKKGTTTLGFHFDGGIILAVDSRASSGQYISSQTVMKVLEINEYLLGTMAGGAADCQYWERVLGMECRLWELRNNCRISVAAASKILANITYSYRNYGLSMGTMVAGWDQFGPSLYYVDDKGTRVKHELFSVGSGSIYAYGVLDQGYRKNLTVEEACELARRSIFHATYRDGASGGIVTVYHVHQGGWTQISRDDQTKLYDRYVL
Kind of experiment: Trypanosoma cruzi proteasome chymotrypsin-like activity (TcProtChymo) assay. Note: in the data most compounds retested in dose-response had high values. The experiment is classed as functional. The following applies: 9.37 µM.

The species entered for a further experiment is Homo sapiens. As to the kind of experiment: To identify inhibition of the IFN signalling (Jak-Stat) pathway via expression of an eGFP reporter gene under the control of an IFN-stimulated response element (ISRE) containing MxA promoter. The experiment is classed as functional. Conditions: 30 µM. Background: Reporter assays use an easily measured gene product as a stand-in for the process of interest.

Experiment [7] concerns the target T4, Tyrosyl-tRNA synthetase, putative (Trypanosoma cruzi (strain CL Brener)) (UniProt Q4DSP6).
T4 sequence (whole entry): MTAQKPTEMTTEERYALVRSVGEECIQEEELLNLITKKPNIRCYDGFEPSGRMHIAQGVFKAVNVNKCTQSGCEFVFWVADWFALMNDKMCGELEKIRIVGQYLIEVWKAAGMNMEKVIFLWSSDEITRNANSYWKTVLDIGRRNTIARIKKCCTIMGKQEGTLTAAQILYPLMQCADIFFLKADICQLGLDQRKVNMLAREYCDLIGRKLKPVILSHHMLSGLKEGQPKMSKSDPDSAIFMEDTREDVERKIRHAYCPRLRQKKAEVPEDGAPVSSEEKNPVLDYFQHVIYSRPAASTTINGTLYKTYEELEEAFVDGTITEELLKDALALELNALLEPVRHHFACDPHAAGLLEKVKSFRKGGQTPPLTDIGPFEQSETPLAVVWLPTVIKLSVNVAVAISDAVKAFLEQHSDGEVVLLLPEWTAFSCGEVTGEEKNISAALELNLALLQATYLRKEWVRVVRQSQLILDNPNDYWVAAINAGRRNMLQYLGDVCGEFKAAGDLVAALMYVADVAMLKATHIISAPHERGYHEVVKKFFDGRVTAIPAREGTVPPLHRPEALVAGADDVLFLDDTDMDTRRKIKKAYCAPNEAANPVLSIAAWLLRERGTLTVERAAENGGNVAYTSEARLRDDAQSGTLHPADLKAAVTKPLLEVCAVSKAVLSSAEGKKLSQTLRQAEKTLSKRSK
As to the kind of experiment: Trypanosoma cruzi tyrosyl tRNA synthetase (TcYRS) _High Tyrosine SOP. Note: in the data most compounds retested in dose-response had high values. The experiment is classed as functional. The following applies: 30 µM.

In experiment [8] the target is T4, Tyrosyl-tRNA synthetase, putative (Trypanosoma cruzi (strain CL Brener)). Kind of experiment: Trypanosoma cruzi tyrosyl tRNA synthetase (TcYRS) SOP. Format: functional. Conditions: 30 µM.
In experiment [9] the target is Chromo domain-containing protein 1 (Saccharomyces cerevisiae (strain ATCC 204508 / S288c) (Baker's yeast)) (UniProt P32657). Kind of experiment: ScCHD-1 Enzyme Inhibition Assay. Note: in the data most compounds retested in dose-response had high values. Format: functional. Conditions: 30 µM.
Chain of Chromo domain-containing protein 1 (Saccharomyces cerevisiae (strain ATCC 204508 / S288c) (Baker's yeast)) (P32657 whole entry, the tested form may be a part): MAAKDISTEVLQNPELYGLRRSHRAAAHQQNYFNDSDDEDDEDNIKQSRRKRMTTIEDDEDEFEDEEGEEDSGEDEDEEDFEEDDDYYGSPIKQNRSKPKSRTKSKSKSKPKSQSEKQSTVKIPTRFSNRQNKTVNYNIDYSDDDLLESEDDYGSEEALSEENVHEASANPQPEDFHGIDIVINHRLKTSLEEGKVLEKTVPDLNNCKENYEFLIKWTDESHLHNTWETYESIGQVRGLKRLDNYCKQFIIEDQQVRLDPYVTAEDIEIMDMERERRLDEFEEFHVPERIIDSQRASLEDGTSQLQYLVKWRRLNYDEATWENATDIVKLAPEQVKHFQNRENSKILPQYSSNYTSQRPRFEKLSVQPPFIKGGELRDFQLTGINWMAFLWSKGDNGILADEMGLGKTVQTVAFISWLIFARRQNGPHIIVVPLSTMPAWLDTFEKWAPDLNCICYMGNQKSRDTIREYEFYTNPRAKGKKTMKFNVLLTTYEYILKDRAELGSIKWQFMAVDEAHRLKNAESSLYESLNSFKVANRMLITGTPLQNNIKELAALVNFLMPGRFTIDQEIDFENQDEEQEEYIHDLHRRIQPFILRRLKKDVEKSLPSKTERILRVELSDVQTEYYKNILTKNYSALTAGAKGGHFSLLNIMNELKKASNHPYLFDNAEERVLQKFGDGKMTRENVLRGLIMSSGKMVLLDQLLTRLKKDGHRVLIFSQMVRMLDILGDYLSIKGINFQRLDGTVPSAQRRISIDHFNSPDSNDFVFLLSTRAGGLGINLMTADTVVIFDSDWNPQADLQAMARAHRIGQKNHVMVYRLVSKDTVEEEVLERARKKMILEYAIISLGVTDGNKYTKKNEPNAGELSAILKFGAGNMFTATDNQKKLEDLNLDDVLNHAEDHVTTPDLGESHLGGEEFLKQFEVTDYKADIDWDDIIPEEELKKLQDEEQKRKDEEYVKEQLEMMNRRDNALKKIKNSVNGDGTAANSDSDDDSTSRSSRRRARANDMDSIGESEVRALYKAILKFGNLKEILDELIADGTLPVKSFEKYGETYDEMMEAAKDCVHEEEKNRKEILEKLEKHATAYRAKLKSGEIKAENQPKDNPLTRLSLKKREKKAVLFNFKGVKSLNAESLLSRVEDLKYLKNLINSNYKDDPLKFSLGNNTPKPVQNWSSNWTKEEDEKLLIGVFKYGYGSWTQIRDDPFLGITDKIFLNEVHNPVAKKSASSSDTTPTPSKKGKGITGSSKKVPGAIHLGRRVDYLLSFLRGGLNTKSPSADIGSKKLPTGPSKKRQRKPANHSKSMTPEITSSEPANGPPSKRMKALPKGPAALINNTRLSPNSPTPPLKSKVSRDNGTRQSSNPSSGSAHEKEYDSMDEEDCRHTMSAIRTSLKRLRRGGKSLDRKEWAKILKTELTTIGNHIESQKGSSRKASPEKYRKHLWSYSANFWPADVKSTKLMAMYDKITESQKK
For the next experiment, the system named is N/A. As to the kind of experiment: Trypanosoma cruzi proteasome luciferase counter-screen. The experiment is classed as functional. Conditions: 9.37 µM. (A counterscreen serves to expose hits that act by an unwanted route or on another target.)

Several values for one entry are separate records, joined by “and”; a condition that tells them apart may be missing. Equal values may be shown once. For part of these data: Results with a measured potency or affinity are listed apart.

Chain of Protein translocase subunit SecA (Escherichia coli (strain K12)) (P10408 whole entry): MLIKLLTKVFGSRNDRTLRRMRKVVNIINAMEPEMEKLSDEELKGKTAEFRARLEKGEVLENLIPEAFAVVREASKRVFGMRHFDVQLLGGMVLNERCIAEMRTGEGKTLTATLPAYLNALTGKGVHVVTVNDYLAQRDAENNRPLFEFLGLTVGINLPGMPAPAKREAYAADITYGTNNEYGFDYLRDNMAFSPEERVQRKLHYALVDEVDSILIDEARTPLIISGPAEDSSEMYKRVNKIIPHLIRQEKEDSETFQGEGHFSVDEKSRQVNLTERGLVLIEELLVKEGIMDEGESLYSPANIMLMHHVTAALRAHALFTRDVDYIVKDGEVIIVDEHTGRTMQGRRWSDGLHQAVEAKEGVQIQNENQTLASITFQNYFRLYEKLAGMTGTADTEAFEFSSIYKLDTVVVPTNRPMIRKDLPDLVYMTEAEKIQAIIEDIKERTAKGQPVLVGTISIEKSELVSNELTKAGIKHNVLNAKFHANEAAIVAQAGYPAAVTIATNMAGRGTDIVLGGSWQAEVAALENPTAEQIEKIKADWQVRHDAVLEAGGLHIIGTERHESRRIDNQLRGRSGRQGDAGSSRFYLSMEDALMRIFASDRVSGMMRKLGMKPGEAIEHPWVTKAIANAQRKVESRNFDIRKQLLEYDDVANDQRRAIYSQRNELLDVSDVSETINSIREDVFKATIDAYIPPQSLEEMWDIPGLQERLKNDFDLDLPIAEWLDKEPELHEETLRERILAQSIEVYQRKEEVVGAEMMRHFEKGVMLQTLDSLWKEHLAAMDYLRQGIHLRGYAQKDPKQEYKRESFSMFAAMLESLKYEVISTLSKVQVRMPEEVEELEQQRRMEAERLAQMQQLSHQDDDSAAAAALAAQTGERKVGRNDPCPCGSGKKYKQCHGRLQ

As for `Cc1cc(CNC(=O)N2CCN(c3ccccc3)CC2)no1`, the Percent Effect in experiment [1] was -3.75%; in experiment [2], 5.41%; in experiment [3], 2.37%; in experiment [4] it was 0.348%; in the experiment on Trypanosoma cruzi, 0%; in experiment [5] (30 µM), 3.78%. In addition, the Percent Effect in [5] (33.3 µM) was 4.17%; in experiment [6], 10.6%; in the experiment filed under Homo sapiens, -2.92%; in [7], 9.9%; in experiment [8] it was 3.66%; in [9] it was -1.36%.
Take `CSCC(=O)N1CCCC1c1noc(C2CC2)n1` (stereo not drawn): the Percent Effect in experiment [1] was -5.16%; in experiment [2], 10.7%; in experiment [3], -6.47%; in experiment [4], 12.3%; in the experiment on Trypanosoma cruzi it was 4.97%; in experiment [5] (30 µM), 4.87%. Moreover, the Percent Effect in experiment [5] (33.3 µM) was 29.2%; in experiment [6], -1.92%; in the experiment filed under Homo sapiens, 4.6%; in experiment [7] it was 0.546%; in [8] it was 11.1%; in experiment [9], -16.6%.
For the molecule `O=C(c1cn(-c2ccccc2Cl)nn1)N1CCCSCC1`, the Percent Effect in experiment [1] is -4.85%; in [2] it was 16.2%; in experiment [3], -2.86%; in [4], 38.1%; in the experiment with Trypanosoma cruzi, 5.57%; in experiment [5] (33.3 µM), 3.72%. Also, the Percent Effect was 49.8% and 55.2% and 47.1% in [6]; 26.3% and 26% in the experiment on N/A; 0.244% in the experiment listed under Homo sapiens; 2.15% in [7]; 16.1% in experiment [8]; -4.55% in experiment [9].
In the case of `CC(=O)NC(C)CC(=O)NCc1cccnc1Oc1ccccc1C` (stereo not drawn), the Percent Effect in experiment [1] was -2.11%; in experiment [2] it was 9.72%; in [3], -0.172%; in [4], -2.33%; in the experiment on Trypanosoma cruzi, -1.26%; in [5] (30 µM) it was 1.62%. Further, the Percent Effect in experiment [5] (33.3 µM) was 6.18%; in experiment [6], 11.6%; in the experiment listed under Homo sapiens, -9.66%; in experiment [7], 8.42%; in experiment [8] it was 12.8%; in experiment [9], -3.08%.
In the case of `CN(Cc1ccco1)[C@@H]1CN(Cc2ccco2)[C@@H]2CCCO[C@H]12`, the Percent Effect was -1.09% in [1]; 2.67% in experiment [2]; 15.3% in experiment [3]; -0.135% in experiment [4]; -5.71% in the experiment with Trypanosoma cruzi; -2.7% in experiment [5] (30 µM). The Percent Effect in experiment [5] (33.3 µM) was 3.03%; in experiment [6], 13.5%; in the experiment listed under Homo sapiens, 2.84%; in experiment [7] it was 4.25%; in experiment [8] it was 11.5%; in experiment [9], -5.52%.
Regarding `COCCC(=O)N1CCC2(COCc3c(C)nc(NCC4CC4)nc32)C1` (stereo not drawn), the Percent Effect in experiment [1] is -1.4%; in experiment [2] it was 13.3%; in experiment [3] it was 11.3%; in experiment [4], 1.42%; in the experiment on Trypanosoma cruzi, -5.32%; in experiment [5] (30 µM), 4.87%. The Percent Effect was -3.03% in experiment [5] (33.3 µM); 15.4% in experiment [6]; 4.83% in the experiment filed under Homo sapiens; 1.06% in experiment [7]; 11.5% in experiment [8]; -2.58% in [9].
With `Cn1cc(CN(Cc2ccccc2)CC(O)c2cccs2)cn1` (stereo not drawn), the Percent Effect was -2.22% in [1]; 2.7% in experiment [2]; -1.93% in experiment [3]; 9.64% in experiment [4]; 7.14% in the experiment with Trypanosoma cruzi; 7.03% in experiment [5] (30 µM). In addition, the Percent Effect in [5] (33.3 µM) is -1.74%; in experiment [6], 7.81%; in the experiment listed under Homo sapiens, 1.28%; in [7], -1.07%; in [8], -13.6%; in experiment [9], -8.54%.
As for `CCn1c(Nc2ccccc2OC)nc2c(C)nn(C)c2c1=O`, the Percent Effect in experiment [1] is -1.82%; in [2], 6.67%; in experiment [3], 3.08%; in experiment [4], -2.73%; in the experiment on Trypanosoma cruzi, -6.88%; in experiment [5] (30 µM) it was -9.19%. Further, the Percent Effect is -4.4% in [5] (33.3 µM); 16.3% in experiment [6]; 10.6% in the experiment listed under Homo sapiens; 8.47% in [7]; 10.3% in [8]; -10.1% in experiment [9].
Take `CN(Cc1cccnc1)C1CC2(CCN(c3ccccn3)CC2)C1`: the Percent Effect was -2.7% in experiment [1]; 13.3% in experiment [2]; 11% in experiment [3]; -6.68% in [4]; -5.12% in the experiment with Trypanosoma cruzi; 3.78% in experiment [5] (30 µM). Moreover, the Percent Effect in [5] (33.3 µM) was -1.17%; in [6], 3.26%; in the experiment listed under Homo sapiens it was 27.4%; in experiment [7] it was 7.45%; in [8] it was 16.7%; in experiment [9], -5.79%.
